{
  "source": "PubChem BioAssay (NCI)",
  "note": "About 83,000 compounds went through this panel and 20% of them were active in at least one assay; those are over-represented in the sample as a whole.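 Activity criterion: percent growth below 10, measured after cells in 96-well plates were exposed to a single compound concentration for 48 hours.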 Activity calls are given as the source filed them.",
  "data": [
    {"system": "MDA-MB-468 breast", "experiment": "NCI-60 one-dose screen, 48 h (100 = growth as untreated, 0 = no growth, -100 = all killed)", "conditions": "10 µM unless noted", "values": [
      {"smiles": "O=C(/C=C\\c1cc(Br)ccc1O)/C=C/c1cc(Br)ccc1O", "growth": "-65% (active)"},
      {"smiles": "Cc1[nH]c(C(=O)Nc2ccccc2OCc2cccc(C(=O)NC3CCNC3)c2)c(Cl)c1Cl", "note": "(stereo unspecified)", "growth": "22% (inactive)"},
      {"smiles": "O=[N+]([O-])c1ccc(Br)o1", "growth": "105% (inactive)"},
      {"smiles": "CC1CN=C(c2cccc(-c3ccc(-c4ccccc4)o3)c2)N1", "note": "(stereo unspecified)", "growth": "-35.5% (active)"},
      {"smiles": "O=C1CCc2c(sc3[nH]c(=S)n(-c4ccc(OC(F)(F)F)cc4)c(=O)c23)C1", "growth": "-4.6% (active)"},
      {"smiles": "Cc1ccccc1/C=C/c1nn2c(-c3ccoc3C)nnc2s1", "growth": "91.7% (inactive)"},
      {"smiles": "NC(=O)c1ccc2nc3c(n2c1)C(=O)C(=O)c1ccccc1-3", "growth": "-57.7% (active)"},
      {"smiles": "COC(=O)c1nc(-c2ccccc2)oc1S(=O)(=O)N(C)CCO", "growth": "6.31% (active)"},
      {"smiles": "O=P(O)(O)C(O)(Cc1cccnc1)P(=O)(O)O", "growth": "80.6% (inactive)"},
      {"smiles": "O=CN1N=C(c2ccc(Nc3ccnc4cc(Cl)ccc34)cc2)CC1c1ccccc1", "note": "(stereo unspecified)", "growth": "3.07% (active)"},
      {"smiles": "O=CNc1ccc2c(c1)Cc1cccc(NC=O)c1-2", "growth": "14.5% (inactive)"},
      {"smiles": "COc1cc2c(c(OC)c1OC)CCC(c1cccc(C(=O)Nc3cccc(Br)c3)c1)O2", "note": "(stereo unspecified)", "growth": "58.6% (inactive)"},
      {"smiles": "O=C1/C(=C/c2ccc([N+](=O)[O-])o2)Oc2ccc(Cl)cc21", "growth": "-34.5% (active)"},
      {"smiles": "OC1CSSC1Cn1cnc2c(Nc3ccc(OCc4cccc(F)c4)c(Cl)c3)ncnc21", "note": "(stereo unspecified)", "growth": "-53.2% (active)"},
      {"smiles": "COC(=O)C(=C\\c1ccc2c(c1)OCO2)/C(=C/c1ccc2c(c1)OCO2)C(=O)OC", "growth": "111% (inactive)"},
      {"smiles": "CN(C)c1ccc(Nc2c3ccccc3nc3ccccc23)cc1", "growth": "-27.5% (active)"}
    ]}
  ]
}
